Among the data in ChEMBL document CHEMBL1961873, “Compounds: GSK PKIS; Assays: Nanosyn kinase panel” (2012) are inhibition values, retold here.

Assay [1] concerns the target T1, Serine/threonine-protein kinase D2 (Homo sapiens) (UniProt Q9BZL6).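 Also: mean value of PRKD2 inhibition, from the GSK PKIS screening panel.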
T1 sequence (whole entry): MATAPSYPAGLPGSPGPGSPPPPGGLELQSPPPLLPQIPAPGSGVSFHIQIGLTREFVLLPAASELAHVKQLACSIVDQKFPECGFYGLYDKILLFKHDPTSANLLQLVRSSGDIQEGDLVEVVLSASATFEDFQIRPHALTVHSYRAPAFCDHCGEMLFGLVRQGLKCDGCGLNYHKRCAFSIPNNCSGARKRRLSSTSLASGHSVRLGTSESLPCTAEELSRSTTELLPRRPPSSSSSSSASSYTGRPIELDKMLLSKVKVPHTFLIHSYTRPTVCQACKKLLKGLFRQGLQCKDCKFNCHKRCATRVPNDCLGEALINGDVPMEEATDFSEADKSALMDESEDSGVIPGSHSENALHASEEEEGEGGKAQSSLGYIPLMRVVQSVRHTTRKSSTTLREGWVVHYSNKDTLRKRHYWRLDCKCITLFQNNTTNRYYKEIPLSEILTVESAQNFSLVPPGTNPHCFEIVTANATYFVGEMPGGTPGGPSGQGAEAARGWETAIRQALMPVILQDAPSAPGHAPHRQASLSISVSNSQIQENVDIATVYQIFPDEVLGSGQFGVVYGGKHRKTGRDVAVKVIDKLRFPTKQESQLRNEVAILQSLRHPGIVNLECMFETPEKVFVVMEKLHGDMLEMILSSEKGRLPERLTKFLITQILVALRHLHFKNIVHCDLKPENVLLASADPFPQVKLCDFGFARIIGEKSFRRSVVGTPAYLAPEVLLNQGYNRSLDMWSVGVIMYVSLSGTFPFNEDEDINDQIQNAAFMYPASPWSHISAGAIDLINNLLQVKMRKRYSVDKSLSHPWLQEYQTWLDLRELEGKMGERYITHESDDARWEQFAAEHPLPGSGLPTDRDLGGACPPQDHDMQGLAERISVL
The following applies: at 1 µM.

Assay [2] concerns the target T2, Serine/threonine-protein kinase D3 (Homo sapiens) (UniProt O94806).
T2 sequence (whole entry): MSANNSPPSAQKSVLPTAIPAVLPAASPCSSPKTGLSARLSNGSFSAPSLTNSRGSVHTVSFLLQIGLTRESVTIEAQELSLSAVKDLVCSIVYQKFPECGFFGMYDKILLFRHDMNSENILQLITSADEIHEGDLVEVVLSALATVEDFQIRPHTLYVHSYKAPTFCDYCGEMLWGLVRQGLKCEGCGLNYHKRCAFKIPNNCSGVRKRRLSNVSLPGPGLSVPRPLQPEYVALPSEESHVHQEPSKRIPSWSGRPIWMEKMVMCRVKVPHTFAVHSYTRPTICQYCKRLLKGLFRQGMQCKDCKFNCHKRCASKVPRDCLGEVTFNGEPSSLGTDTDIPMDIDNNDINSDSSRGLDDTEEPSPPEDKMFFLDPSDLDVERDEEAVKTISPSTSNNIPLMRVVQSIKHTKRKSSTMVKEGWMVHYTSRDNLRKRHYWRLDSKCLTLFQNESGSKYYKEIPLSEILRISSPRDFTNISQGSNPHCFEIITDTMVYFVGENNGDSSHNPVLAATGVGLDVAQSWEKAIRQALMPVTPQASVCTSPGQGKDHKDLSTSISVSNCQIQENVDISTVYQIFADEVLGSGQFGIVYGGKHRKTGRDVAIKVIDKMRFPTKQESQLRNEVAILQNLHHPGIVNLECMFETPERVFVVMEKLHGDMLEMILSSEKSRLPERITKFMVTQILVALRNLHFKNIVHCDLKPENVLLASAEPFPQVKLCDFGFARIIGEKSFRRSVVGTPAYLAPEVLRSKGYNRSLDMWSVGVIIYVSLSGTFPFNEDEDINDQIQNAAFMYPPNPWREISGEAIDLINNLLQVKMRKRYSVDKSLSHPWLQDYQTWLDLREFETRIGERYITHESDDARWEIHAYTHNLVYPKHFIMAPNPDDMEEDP
The following applies: at 0.1 µM.

The target in assay [3] is T2, Serine/threonine-protein kinase D3 (Homo sapiens). The following applies: at 1 µM.
Assay [4] concerns the target T3, cGMP-dependent protein kinase 1 (Homo sapiens) (UniProt Q13976).
T3 sequence (whole entry): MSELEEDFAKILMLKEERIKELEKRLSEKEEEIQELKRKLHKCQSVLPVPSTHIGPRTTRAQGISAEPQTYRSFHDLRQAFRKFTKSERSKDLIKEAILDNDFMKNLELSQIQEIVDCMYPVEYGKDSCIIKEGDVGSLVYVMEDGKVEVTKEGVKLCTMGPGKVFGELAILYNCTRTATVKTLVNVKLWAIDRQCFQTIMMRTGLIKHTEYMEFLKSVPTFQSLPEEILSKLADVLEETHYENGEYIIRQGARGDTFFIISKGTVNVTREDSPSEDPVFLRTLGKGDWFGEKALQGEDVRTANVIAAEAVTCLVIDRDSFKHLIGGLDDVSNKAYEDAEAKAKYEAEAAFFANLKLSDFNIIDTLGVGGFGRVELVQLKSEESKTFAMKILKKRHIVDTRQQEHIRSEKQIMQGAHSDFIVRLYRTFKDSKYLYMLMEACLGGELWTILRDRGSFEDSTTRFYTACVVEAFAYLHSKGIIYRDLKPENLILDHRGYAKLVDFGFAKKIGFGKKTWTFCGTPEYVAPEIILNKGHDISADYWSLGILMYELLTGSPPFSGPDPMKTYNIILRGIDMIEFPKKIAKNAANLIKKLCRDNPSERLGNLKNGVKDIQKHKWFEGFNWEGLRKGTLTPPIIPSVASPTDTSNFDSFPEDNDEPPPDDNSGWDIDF
Particulars: at 0.1 µM.

Assay [5] concerns the target T3, cGMP-dependent protein kinase 1 (Homo sapiens). Particulars: at 1 µM.
Assay [6] deals with T4, cGMP-dependent protein kinase 2 (Homo sapiens) (UniProt Q13237).
T4 sequence (whole entry): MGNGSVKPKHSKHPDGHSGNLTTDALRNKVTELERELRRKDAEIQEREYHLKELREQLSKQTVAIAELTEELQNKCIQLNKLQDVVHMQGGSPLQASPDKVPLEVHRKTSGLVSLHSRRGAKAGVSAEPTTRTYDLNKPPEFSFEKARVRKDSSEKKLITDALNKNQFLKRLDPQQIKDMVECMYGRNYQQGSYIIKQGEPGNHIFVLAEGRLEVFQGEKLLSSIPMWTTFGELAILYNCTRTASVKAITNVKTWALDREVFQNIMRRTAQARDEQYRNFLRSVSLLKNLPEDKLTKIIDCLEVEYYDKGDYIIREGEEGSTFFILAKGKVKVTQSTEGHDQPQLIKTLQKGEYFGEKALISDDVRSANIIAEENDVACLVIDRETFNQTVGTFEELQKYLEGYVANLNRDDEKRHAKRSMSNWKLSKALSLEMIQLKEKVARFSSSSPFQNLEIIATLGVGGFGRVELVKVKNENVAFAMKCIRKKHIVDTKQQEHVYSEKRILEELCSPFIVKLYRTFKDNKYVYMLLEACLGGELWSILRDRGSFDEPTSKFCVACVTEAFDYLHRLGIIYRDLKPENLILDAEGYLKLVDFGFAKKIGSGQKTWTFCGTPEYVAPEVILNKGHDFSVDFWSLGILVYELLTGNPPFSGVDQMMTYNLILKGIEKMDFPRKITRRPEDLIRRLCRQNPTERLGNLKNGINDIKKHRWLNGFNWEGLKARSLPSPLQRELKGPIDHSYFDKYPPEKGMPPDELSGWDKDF
The following applies: at 0.1 µM.

Assay [7] addresses T4, cGMP-dependent protein kinase 2 (Homo sapiens). The following applies: at 1 µM.
Assay [8] concerns the target T5, cAMP-dependent protein kinase catalytic subunit PRKX (Homo sapiens) (UniProt P51817).
T5 sequence (whole entry): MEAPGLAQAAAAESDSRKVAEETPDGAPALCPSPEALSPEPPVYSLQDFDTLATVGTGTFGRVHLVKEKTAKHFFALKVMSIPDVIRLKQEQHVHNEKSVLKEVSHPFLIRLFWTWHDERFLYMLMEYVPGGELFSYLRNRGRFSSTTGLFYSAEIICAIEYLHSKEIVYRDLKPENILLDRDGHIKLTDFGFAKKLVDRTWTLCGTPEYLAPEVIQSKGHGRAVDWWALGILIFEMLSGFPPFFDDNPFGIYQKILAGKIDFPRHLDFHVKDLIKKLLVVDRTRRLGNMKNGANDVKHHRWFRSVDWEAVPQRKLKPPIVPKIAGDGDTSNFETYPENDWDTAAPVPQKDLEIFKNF
The following applies: at 0.1 µM.

The target in assay [9] is T5, cAMP-dependent protein kinase catalytic subunit PRKX (Homo sapiens). The following applies: at 1 µM.
In assay [10] the target is Rho-associated protein kinase 1 (Homo sapiens) (UniProt Q13464). Particulars: at 0.1 µM.
Assay [11] has the same target. Particulars: at 1 µM.
The target in assay [12] is Rho-associated protein kinase 2 (Homo sapiens) (UniProt O75116). Particulars: at 0.1 µM.
The target is the same in assay [13]. Particulars: at 1 µM.
The target in assay [14] is Ribosomal protein S6 kinase alpha-1 (Homo sapiens) (UniProt Q15418). The following applies: at 0.1 µM.
For assay [15] the target is unchanged. Particulars: at 1 µM.
Assay [16] concerns the target Ribosomal protein S6 kinase alpha-3 (Homo sapiens) (UniProt P51812). The following applies: at 0.1 µM.
The target is the same in assay [17]. The following applies: at 1 µM.
Assay [18] concerns the target Ribosomal protein S6 kinase alpha-2 (Homo sapiens) (UniProt Q15349). The following applies: at 0.1 µM.
For assay [19] the target is unchanged. Particulars: at 1 µM.
The target of assay [20] is Ribosomal protein S6 kinase alpha-6 (Homo sapiens) (UniProt Q9UK32). The following applies: at 0.1 µM.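 Also: reported value is the mean inhibition of RSK4, from the GSK PKIS kinase inhibitor screen.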
Chain of Ribosomal protein S6 kinase alpha-6 (Homo sapiens) (Q9UK32 whole entry): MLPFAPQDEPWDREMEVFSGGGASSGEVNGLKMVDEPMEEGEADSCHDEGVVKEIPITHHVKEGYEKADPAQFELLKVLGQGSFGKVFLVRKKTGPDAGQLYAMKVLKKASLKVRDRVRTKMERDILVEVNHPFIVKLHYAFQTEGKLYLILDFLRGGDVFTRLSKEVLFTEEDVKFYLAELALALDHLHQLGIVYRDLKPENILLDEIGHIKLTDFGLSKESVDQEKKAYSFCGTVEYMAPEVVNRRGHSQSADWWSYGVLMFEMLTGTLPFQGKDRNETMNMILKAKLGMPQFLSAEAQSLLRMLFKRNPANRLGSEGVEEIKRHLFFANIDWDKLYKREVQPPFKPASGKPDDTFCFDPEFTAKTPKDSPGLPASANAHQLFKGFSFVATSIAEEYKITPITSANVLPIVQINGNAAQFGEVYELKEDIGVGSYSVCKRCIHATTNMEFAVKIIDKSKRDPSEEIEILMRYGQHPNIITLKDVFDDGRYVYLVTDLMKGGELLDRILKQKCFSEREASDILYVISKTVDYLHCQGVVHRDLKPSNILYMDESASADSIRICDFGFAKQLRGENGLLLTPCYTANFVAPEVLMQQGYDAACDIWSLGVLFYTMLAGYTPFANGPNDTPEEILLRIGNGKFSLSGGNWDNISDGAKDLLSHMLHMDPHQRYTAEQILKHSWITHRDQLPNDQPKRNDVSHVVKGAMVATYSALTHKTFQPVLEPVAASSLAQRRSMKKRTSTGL

Chain of Ribosomal protein S6 kinase alpha-3 (Homo sapiens) (P51812 whole entry): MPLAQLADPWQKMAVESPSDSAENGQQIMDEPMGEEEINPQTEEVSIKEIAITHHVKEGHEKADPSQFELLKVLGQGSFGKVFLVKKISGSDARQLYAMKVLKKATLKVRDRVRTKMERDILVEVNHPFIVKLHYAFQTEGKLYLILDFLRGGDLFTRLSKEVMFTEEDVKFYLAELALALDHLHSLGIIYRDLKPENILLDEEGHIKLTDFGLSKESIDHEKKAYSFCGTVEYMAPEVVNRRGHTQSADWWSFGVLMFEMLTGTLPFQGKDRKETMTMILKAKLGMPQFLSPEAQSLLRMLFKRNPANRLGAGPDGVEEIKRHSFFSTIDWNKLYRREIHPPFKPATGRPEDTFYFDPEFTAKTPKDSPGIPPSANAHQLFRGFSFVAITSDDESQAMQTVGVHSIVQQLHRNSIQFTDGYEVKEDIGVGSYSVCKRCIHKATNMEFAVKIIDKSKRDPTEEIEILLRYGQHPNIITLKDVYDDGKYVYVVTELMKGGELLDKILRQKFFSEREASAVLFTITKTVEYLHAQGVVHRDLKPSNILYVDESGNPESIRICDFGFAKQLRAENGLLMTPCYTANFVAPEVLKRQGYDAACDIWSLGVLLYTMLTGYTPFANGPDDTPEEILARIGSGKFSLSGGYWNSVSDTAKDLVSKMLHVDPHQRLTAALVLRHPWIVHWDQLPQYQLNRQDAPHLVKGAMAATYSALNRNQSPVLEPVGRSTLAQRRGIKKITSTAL
Chain of Rho-associated protein kinase 2 (Homo sapiens) (O75116 whole entry, looked up): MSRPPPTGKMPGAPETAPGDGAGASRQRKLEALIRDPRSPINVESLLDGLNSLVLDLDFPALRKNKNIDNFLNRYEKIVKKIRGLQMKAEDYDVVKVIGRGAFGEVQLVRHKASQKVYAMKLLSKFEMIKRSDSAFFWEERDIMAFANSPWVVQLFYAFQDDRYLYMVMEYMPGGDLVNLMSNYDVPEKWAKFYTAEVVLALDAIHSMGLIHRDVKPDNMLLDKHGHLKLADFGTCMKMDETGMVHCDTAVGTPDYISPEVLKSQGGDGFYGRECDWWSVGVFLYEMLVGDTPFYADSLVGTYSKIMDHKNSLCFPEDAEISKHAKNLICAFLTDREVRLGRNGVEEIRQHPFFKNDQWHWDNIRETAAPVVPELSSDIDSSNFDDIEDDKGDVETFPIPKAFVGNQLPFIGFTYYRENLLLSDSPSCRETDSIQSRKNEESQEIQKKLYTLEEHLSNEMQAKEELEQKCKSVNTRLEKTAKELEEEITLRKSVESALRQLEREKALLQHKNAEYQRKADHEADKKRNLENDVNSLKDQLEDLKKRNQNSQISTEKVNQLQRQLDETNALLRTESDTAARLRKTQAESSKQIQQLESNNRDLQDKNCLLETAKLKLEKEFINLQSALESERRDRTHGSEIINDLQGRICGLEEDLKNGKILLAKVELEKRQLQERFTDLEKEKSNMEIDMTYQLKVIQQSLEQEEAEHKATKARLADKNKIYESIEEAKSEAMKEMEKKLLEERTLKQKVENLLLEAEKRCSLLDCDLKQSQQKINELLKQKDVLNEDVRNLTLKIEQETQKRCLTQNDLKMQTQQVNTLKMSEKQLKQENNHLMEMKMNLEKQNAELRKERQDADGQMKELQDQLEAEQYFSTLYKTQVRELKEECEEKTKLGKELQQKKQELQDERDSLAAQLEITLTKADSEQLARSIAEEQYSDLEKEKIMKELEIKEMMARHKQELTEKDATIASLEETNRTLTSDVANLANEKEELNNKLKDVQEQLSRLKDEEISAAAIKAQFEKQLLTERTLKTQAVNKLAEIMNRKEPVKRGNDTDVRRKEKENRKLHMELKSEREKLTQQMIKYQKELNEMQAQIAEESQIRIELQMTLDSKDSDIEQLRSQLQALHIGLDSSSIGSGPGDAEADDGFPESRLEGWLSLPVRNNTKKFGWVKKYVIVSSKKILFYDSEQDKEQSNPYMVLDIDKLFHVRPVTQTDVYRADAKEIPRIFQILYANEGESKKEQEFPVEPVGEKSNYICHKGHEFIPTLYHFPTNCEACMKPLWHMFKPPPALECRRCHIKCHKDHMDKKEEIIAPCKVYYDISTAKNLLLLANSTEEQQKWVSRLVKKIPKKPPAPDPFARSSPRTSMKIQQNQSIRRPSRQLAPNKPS
Chain of Rho-associated protein kinase 1 (Homo sapiens) (Q13464 2-1354 limits assumed): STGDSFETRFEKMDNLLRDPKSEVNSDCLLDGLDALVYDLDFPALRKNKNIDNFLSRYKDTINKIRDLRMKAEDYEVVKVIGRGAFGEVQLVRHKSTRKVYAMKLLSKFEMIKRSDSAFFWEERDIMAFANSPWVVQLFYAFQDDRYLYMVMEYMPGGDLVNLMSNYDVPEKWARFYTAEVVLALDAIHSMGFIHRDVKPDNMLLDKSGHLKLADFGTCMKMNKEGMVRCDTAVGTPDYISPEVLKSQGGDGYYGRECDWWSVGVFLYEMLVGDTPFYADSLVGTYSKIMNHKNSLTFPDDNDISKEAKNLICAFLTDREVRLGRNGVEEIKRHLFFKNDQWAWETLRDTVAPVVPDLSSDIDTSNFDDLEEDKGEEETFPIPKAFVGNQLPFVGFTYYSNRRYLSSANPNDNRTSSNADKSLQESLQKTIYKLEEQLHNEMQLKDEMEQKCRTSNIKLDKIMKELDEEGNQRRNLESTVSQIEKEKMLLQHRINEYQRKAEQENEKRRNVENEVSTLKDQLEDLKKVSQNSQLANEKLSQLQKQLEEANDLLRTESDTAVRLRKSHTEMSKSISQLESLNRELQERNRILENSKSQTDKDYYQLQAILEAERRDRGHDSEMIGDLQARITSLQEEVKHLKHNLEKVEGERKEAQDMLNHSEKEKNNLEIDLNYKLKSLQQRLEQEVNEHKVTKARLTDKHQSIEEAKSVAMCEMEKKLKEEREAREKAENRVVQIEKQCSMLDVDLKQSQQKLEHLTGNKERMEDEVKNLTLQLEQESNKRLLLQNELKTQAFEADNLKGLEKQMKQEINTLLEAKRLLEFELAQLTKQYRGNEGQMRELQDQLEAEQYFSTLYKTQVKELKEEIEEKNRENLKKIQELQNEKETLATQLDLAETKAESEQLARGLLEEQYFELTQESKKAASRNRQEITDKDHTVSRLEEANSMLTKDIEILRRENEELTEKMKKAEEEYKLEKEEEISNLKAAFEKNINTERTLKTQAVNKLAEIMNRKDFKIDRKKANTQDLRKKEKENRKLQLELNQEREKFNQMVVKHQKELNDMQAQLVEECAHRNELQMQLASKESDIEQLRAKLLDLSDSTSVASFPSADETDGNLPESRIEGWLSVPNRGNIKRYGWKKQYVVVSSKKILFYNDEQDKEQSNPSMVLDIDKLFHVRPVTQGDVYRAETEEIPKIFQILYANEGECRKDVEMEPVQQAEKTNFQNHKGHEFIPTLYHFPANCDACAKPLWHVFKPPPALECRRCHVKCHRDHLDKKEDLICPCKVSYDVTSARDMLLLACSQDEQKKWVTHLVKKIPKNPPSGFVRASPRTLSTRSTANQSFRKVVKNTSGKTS
Chain of Ribosomal protein S6 kinase alpha-1 (Homo sapiens) (Q15418 whole entry): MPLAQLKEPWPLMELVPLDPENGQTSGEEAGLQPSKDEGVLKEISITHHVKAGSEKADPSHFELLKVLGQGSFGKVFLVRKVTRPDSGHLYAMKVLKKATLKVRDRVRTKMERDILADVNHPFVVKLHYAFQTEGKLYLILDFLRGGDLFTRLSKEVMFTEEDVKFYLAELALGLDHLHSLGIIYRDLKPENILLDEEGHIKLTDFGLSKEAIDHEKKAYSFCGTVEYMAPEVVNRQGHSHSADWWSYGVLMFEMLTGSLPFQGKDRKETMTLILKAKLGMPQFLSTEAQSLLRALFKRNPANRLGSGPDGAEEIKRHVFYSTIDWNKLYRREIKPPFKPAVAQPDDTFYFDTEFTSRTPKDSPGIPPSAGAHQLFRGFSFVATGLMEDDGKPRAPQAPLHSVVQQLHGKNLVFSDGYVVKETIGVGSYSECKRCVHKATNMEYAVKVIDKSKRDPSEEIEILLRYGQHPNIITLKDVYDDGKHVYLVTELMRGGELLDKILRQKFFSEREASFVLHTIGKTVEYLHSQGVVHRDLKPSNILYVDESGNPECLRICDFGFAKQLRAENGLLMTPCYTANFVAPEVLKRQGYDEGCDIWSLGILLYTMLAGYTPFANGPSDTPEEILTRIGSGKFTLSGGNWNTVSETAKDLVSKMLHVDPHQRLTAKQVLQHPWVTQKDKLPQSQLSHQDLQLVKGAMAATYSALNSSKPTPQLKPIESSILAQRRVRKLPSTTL

On to `O=C1Nc2ccc(-c3cccnc3)cc2C1=Cc1cc(Br)c(O)c(Br)c1`, for which the inhibition in assay [1] came out at 4.38%; in assay [2] it was 4.62%; in assay [3] it was 5.23%; in assay [4], 4.28%; in assay [5], 11%; in [6], 2.46%. In addition, the inhibition in assay [7] is 4.63%; in assay [8] it was 1.55%; in assay [9], -0.22%; in assay [10], 1.68%; in assay [11], 4.77%; in assay [12], 2.87%. In addition, the inhibition in assay [13] is 7.43%; in assay [14], 2.15%; in assay [15] it was 2.73%; in assay [16] it was 0.76%; in assay [17], -1.29%; in [18] it was 1.03%. Further, the inhibition in assay [19] was found to be 3.66%; in [20], 1.69%.

On to `CCn1c(-c2nonc2N)nc2c(C#CC(C)(C)O)nc(OCCNC)cc21`, for which the inhibition in [1] was 7.32%; in [2], 4.82%; in [3], 9.81%; in assay [4], 9.59%; in assay [5], 44.8%; in assay [6], 39.3%. Further, the inhibition in assay [7] was determined as 70.9%; in assay [8], 21.5%; in assay [9] it was 65.9%; in [10], 3.08%; in assay [11], 4.86%; in assay [12], 3.51%. Further, the inhibition was found to be 5.7% in assay [13]; 0.22% in assay [14]; 4.86% in assay [15]; 1.84% in assay [16]; 5.57% in assay [17]; 3.02% in [18]. For the same compound, the inhibition was determined as 7.49% in [19] and 0.98% in [20].

Regarding `COc1ccc2ncnc(Nc3ccc(OCc4ccccc4)cc3)c2c1`, the inhibition was determined as 2.88% in assay [1]; 0.89% in assay [2]; 2.6% in [3]; 0.77% in assay [4]; 1.95% in assay [5]; 0.94% in assay [6]. Further, the inhibition in assay [7] is 2.5%; in assay [8], 1.23%; in assay [9], 1.9%; in assay [10] it was -0.05%; in assay [11], -0.47%; in assay [12], 1.37%. Further, the inhibition was determined as 1.27% in assay [13]; 0.33% in assay [14]; 0.98% in assay [15]; 1.83% in assay [16]; 1.15% in [17]; 0.9% in assay [18]. Besides, the inhibition in assay [19] came to 0.99%; in assay [20], 1.03%.

In general, inhibition refers to the relative decrease from the control value, in per cent.
